From PubChem
VACV Venus inh = vaccinia inhibition (Venus reporter); Vaccinia virus Venus reporter expression, fluorescence; Potency, µM (top dose mostly 36.5 µM), for inactives: at the top dose activity change, negative = inhibition, most hits filed as inhibitors; 330,000 tested, 0.46% active; AID 720580; calls by dose curve; tested in A549 cells; note: nearly all actives have a fitted effect of over 30% in size
HCV inhibitor = blocks hepatitis C virus; Huh7.5.1 HCVcc-Cre infection, luciferase reporter, 44 h; Potency, µM (doses to about 41.8 µM), for inactives: top-dose activity change, negative = inhibition, usual class: inhibitors; 340,000 tested, 3.4% active; AID 651820; active = well fitted inhibition curve with a large enough effect; inconclusive = small, poorly fitted or top-dose-only effect, or another doubt; inactive = no such curve, though single readings can be large or run the other way
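Cells (1,000/well) were plated 4 h before compound, then infected with HCVcc-Cre virus (~0.5 moi). After 44 h further culture, infection was read as luciferase luminescence following a 15 min substrate incubation at room temperature.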
VACV mCherry inh = inhibitors of vaccinia virus infection (mCherry reporter signal); Vaccinia virus mCherry reporter infection, fluorescence; Potency, µM (series often up to 36.5 µM), for inactives: top-dose activity change, negative = inhibition, actives largely listed as inhibitors; 310,000 tested, 0.63% active; AID 720579; calls by dose curve; tested in A549 cells; note: nearly all actives have a fitted effect of over 35% in size
MARV entry inh = inhibitors of Marburg virus binding or cell entry; Marburg virus pseudotyped entry inhibition, cell reporter; Potency, µM (top dose mostly 37.8 µM), for the others: at the top dose activity change, negative = inhibition, most hits filed as inhibitors; 300,000 tested, 1.8% active; AID 540276; calls by dose curve; tested in HEK293 cells
Lassa entry inh = Lassa virus entry inhibition. Lassa virus pseudotype entry inhibition, cell reporter. 300,000 tested, 1.2% active. Potency, µM (doses to about 37.9 µM), for inactives: at the highest dose activity change, negative = inhibition, most hits filed as inhibitors; calls by dose curve; tested in HEK293 cells; note: nearly all actives have a fitted effect of over 50% in size
FMDV inh = foot and mouth disease virus antiviral activity; Potency, µM (series often up to 57.9 µM), for inactives: at the top dose activity change, negative = inhibition, actives largely listed as inhibitors; 410,000 tested, 1.2% active; FMDV antiviral cell-based qHTS; calls by dose curve; tested in HEK293T cells; note: read-out not given here; nearly all actives have a fitted effect of over 45% in size
Starred values were filed as active, the others as inactive; i = inactive; ? = inconclusive; nt = no result given; [ ] = remark or other dose. Compounds with a hit are over-represented: about 5.3% of the library has one in this group of screens. % is set by controls: 0 for no effect and ±100 for the full control effect; potency is the fitted concentration of half-maximal effect.

SMILES	VACV Venus inh	HCV inhibitor	VACV mCherry inh	MARV entry inh	Lassa entry inh	FMDV inh
Cc1c(Cl)ccc2c(C(=O)NCCN3CCCCC3)cc(-c3ccccn3)nc12	-6.4%	5.62µM*	i	?	3.1%	-26.6%
COC(=O)[C@H](CC(C)C)NS(=O)(=O)NC(=O)OC(C)(C)C	-9.9%	nt	-16.1%	nt	nt	nt
COc1ccc(CCNc2nc3c(c(=O)n(C)c(=O)n3C)n2Cc2ccc(F)cc2)cc1OC	-16.2%	nt	?	6.31µM*	?	15.8µM*
Clc1ccc2c(N/N=C/c3ccccc3Br)ccnc2c1	-12.9%	?	-21.0%	?	-1.4%	0.0%
CC1(C)Cc2cccc(OCC(=O)Nc3ccccc3F)c2O1	nt	0.3%[8.37 µM]	nt	nt	nt	-6.6%
CCN1CC2=C(OC(N)=C(C#N)C2c2cccs2)/C(=C/c2cccs2)C1 (configuration not stated)	-19.6%	22.4µM*	i	?	?	28.2µM*
O=C(O)[C@H]1CC(=O)N(Cc2cccs2)C1	nt	nt	nt	9.5%	nt	nt
COc1cc2c(NC3CCN(C)CC3)nc(N3CCCN(C)CC3)nc2cc1OCCCC(C)C	12.6µM*	nt	?	nt	nt	nt
O=C(O)CSCC(=O)N1CCCN(c2ccc(C(F)(F)F)cn2)CC1	-4.3%	19.8%	i	1.6%[46.1 µM]	3.7%[46.1 µM]	-11.2%
CCOc1ccc(C2CC(c3cccc(OC)c3OC)n3nnnc3N2)cc1Cl (configuration not stated)	-22.6%	11.2µM*	-26.8%	8.8%	-11.3%	-15.8%
O=C(NC(=S)Nc1ccc(N2CCOCC2)cc1)c1ccccc1	-10.3%	7.0%	-24.6%	?	-2.9%	22.3%
Cc1sc2ccccc2[n+]1CC(=O)c1ccc(F)cc1	-15.0%	nt	i	nt	nt	nt
COc1cccc(-c2nc(SCC(=O)NC3CCCC3)c(-c3ccccc3)[nH]2)c1	-14.2%	nt	-18.6%	-3.5%[46.1 µM]	-18.0%[46.1 µM]	0.0%
CC1=C(C(=O)OCc2ccc3c(c2)OCO3)C(c2ccc(Cl)cc2)NC(=O)N1 (configuration not stated)	?	?	?	2.06µM*	?	nt
COc1ccc(/C=C/C(=O)NC(=S)Nc2cc3oc4ccccc4c3cc2OC)cc1	-6.6%	7.8%	-4.3%	-15.0%	-11.6%	-2.9%
CC(=O)NC(Cc1c(F)c(F)c(F)c(F)c1F)C(=O)NCC(N)C(=O)c1ccccc1 (configuration not stated)	-14.1%	nt	-2.2%	nt	nt	nt
CCN=c1scc(-c2ccc3c(c2)NC(=O)CO3)n1N=C1CCCC1	?	15.8µM*	?	3.98µM*	?	?
O=C(CSc1nc2ccccc2c(=O)n1Cc1ccco1)c1ccccc1	-13.0%	?	-3.3%	-7.5%	?	-18.4%
COc1cccc(OCC(O)CN2CCC(CN3C(=O)c4cccc5cccc(c45)C3=O)CC2)c1 (configuration not stated)	-23.5%	?	-22.8%	?	?	?
CCN(Cc1ccccc1)C(=O)CN(c1ccc(OC)cc1)S(=O)(=O)c1c(C)nn(C)c1C	-5.7%	nt	-2.3%	-3.0%[46.1 µM]	?	3.1%
CCSC1=NC2(CCN(C(=O)NC3CCCCC3)CC2)N=C1c1ccc(OC)cc1	-28.0%	nt	i	nt	-0.7%[46.1 µM]	-20.0%
Cc1ccc2nc(-c3ccccc3)nn2c1	11.3%	-10.2%	8.1%	8.91µM*	1.12µM*	11.2µM*
Cc1sc2ncnc(N3CCC(C(=O)NNC(=O)COc4ccccc4F)CC3)c2c1C	-29.4%	?	-11.8%	-20.6%	-6.3%	25.1µM*
Nc1ccc(C(Cc2ccnc3ccccc23)Cc2ccnc3ccccc23)cc1	-10.8%	nt	-13.5%	nt	nt	nt
Cc1cc(Sc2nc(N)ncc2[N+](=O)[O-])ncn1	0.4%	?	-3.8%	?	-11.4%	?
SMILES	VACV Venus inh	HCV inhibitor	VACV mCherry inh	MARV entry inh	Lassa entry inh	FMDV inh
Cc1ccc(-c2csc(NC(=O)c3cccc([N+](=O)[O-])c3)n2)cc1	-8.6%	-7.3%	-18.7%	-14.5%	?	?
CCOC(=O)N1CCN(C(=O)CSCC(=O)Nc2nc(-c3ccc(Cl)s3)cs2)CC1	nt	11.2µM*	nt	-13.3%	-29.1%	?
COc1cc2c(cc1NC(=O)C1CCCO1)oc1ccccc12 (configuration not stated)	-11.1%	7.94µM*	-19.5%	8.7%	108.1%[14.3 µM]	51.7%
Clc1cccc(-c2nc3ccccn3c2Nc2ccc3c(c2)OCCO3)c1	-8.3%	nt	-8.0%	-25.0%[46.1 µM]	1.0%[46.1 µM]	-4.2%
N=c1c2c(-c3ccccc3)c(-c3ccccc3)n(Cc3ccco3)c2ncn1CCCO	-7.8%	-89.6%	-7.3%	5.62µM*	?	?
Cc1ccc(CSc2nc3cccnc3n2Cc2ccc(C(=O)NC3CCCCC3)cc2)cc1	11.2µM*	nt	?	nt	3.8%[46.1 µM]	22.5%
C=CCN1C[C@H](C(=O)N(CCCN(C)C)C(=O)NCC)C[C@@H]2c3cccc4[nH]cc(c34)C[C@H]21	nt	nt	nt	nt	nt	-5.1%
Cc1cc2c(nc1C)CCCN2CC(O)CN1CCN(C)CC1 (configuration not stated)	nt	nt	nt	17.7%[14.2 µM]	nt	nt
CCn1ncc([C@@H]2C[C@H]3CN(Cc4cccc(Cl)c4)C(=O)[C@]34CCCN24)c1C	1.8%	-6.9%	-14.5%	8.0%[46.1 µM]	-9.5%	-16.0%
O=C(CC12CC3CC(CC(C3)C1)C2)N/N=C/c1ccc([N+](=O)[O-])o1	28.2µM*	?	11.2µM*	?	15.8µM*	-29.0%
Cc1cc(C)c2cc(CN(CCO)Cc3nnnn3Cc3ccccc3)c(=O)[nH]c2c1	?	?	nt	-28.7%	-8.7%	-14.7%
CN1CCN(CCCN2c3ccccc3Sc3ccc(S(=O)(=O)N(C)C)cc32)CC1	-27.6%	?	?	nt	nt	?
CCN1CCN(c2ccc(S(=O)(=O)N3CCCCC3)cc2NC(=O)c2cc3ccccc3o2)CC1	-11.4%	?	i	?	21.9%	-17.5%
O=C1/C(=C/c2ccccc2)CN(C(=O)CCN2CCOCC2)C/C1=C\c1ccccc1	?	?	?	?	1.41µM*	8.91µM*
CC(C)c1c(C(=O)NCC(C)(C)N2CCOCC2)cnn1-c1nccc(-c2ccccc2F)n1	-8.1%	nt	-10.6%	nt	nt	0.0%
Cc1cccc(CN2C(=O)[C@H]3Cc4c([nH]c5ccccc45)C(C)(C)N3C2=O)c1	nt	nt	nt	nt	nt	35.5µM*
O=c1c2ccccc2nc(SCc2nnc(-c3ccccc3Br)o2)n1Cc1ccco1	-15.2%	12.6µM*	-13.9%	-3.4%	?	nt
CCCCN(C)CC(O)Cn1cc(/C=C/C(=O)c2ccc(OC)c(OC)c2)c2ccccc21 (configuration not stated)	-20.5%	nt	?	4.47µM*	?	-4.1%
Cc1cc(NC(=O)C(C)SCC(=O)N(Cc2ccccc2)c2ccccc2)no1 (configuration not stated)	10.9%	14.6%	-17.2%	3.55µM*	?	-13.0%
c1ccc(C(Cc2nc(-c3ccncc3)no2)c2ccccc2)cc1	nt	7.94µM*	nt	3.5%	?	?
